We go through 67 compounds from ChEMBL document CHEMBL4888484, “Replenishing the malaria drug discovery pipeline: Screening and hit evaluation of the MMV Hit Generation Library 1 (HGL1) against asexual blood stage Plasmodium falciparum ,using a nano luciferase reporter read-out” (2022).

About 410 (8.5%) of roughly 4,800 compounds showed an effect of 50% or more. For the sample, strong results were picked, then their nearest neighbours and some compounds at random.

The experiment relates to Plasmodium falciparum. Put plainly: Confirmatory screen in NF54 pLDH assay, in single point, at 2uM, 72h. It is filed as functional, Erythrocyte. Conditions: timepoint 72 hour.
As to `Cc1nnc(-c2ccccc2NC(=O)CCC2CCC(C)O2)o1` (configuration not stated), the “% Inhibition” value was -16%.
On to `CCC1C(C(=O)NCCN(C)CCOC)CCN1C(=O)OC(C)(C)C` (configuration not stated), for which the “% Inhibition” value is listed as 1%.
Regarding `C[C@H](Nc1nc(N2CCCCC2)nc2ccccc12)c1ccccc1`, the “% Inhibition” value came to -6%.
Regarding `O=C1Nc2ccccc2[C@@]12Nc1ccccc1CO2`, the “% Inhibition” value came to 9%.
Regarding `CCNc1ccnc(NCc2nc(-c3cccc(F)c3)c(-c3ccccn3)[nH]2)n1`, the “% Inhibition” value is given as 22%.
For the compound `COc1cc(CNCCN2CCOCC2)ccc1OCc1cccc(C)c1`, the “% Inhibition” value was determined as 7%.
Regarding `CC(=O)N[C@@H]1CN(Cc2nccn2Cc2ccccc2)C[C@H]1c1nccn1C`, the “% Inhibition” value is 12%.
On to `CCC(CC)C(=O)c1c[nH]c(C(N)=O)c1`, for which the “% Inhibition” value was -17%.
Turning to `CNCC(=O)Nc1ccccc1C(F)(F)F`, the “% Inhibition” value is -9%.
For the compound `O=C(Nc1ccc(Cl)c(Cl)c1)Nc1ccc(Cl)cc1NC(=O)Nc1ccc(Cl)c(Cl)c1`, the “% Inhibition” value is 65%.
For `Cc1nc(C(=O)Nc2[nH]c(=O)ncc2F)c(-c2ccccc2)o1`, the “% Inhibition” value worked out at 70%.
Under `CCc1ccc2ncc(C(=O)c3ccc(Cl)cc3)c(O)c2c1` stands 1%; under `CCc1ccc(-c2cc3n(n2)C[C@@](C)(C(=O)NC2CCCCC2)N(c2cc(C)cc(C)c2)C3=O)cc1`, 58%; under `Cc1ccc(CS(=O)(=O)NC(=O)N2CCC(c3ccccc3)CC2)cc1`, 10%.
For the compound `COCc1cc2nn(CC(=O)Nc3ccc(F)c(F)c3)c(=O)n2c(-c2ccccc2)n1`, the “% Inhibition” value is -15%.
As to `C[C@@H](N)C(=O)N1CCc2cc(-c3ccccc3)ccc21`, the “% Inhibition” value worked out at 11%.
For `O=C(O)C1c2ccccc2C(=O)N(C2CCCCC2)C1c1ccc(Cl)cc1` (configuration not stated), the “% Inhibition” value was -3%.
`c1csc(CNC2CCCCCCC2)c1`: the “% Inhibition” value amounted to -2%.
Regarding `COc1ccc(NC(=O)CC(C)(C)CC(=O)O)cc1`, the “% Inhibition” value was found to be 10%.
Turning to `CC(C)(c1ccc(F)cc1)C1(NC(=O)CCc2nccs2)CC1`, the “% Inhibition” value turned out to be -12%.
Under `O=C(CCc1ccc(Cl)c(C(F)(F)F)c1)N1CC[C@H](N2CCc3ccccc3C2)C1` stands 45%; under `CCc1cccc(NC(=O)N2CCC3(CC2)C(=O)N(CC(=O)Nc2ccc(F)cc2)CN3c2ccccc2)c1`, 30%.
Turning to `O=C(CCS(=O)(=O)c1ccc2ccccc2c1)Nc1ncn(Cc2c(F)cccc2Cl)n1`, the “% Inhibition” value is 4%.
`CCc1cc(=O)[nH]c(-n2nc(C3CC3)cc2NC(=O)C2CCCCC2)n1`: the “% Inhibition” value is recorded as 87%.
With `c1ccc(-c2c[nH]c([C@H]3CCCN(c4ncnc5[nH]ncc45)C3)n2)cc1`, the “% Inhibition” value was -7%.
Take `C[C@H]1C[C@@H](O)CCN1C(=O)c1cccc2sc(C(F)(F)F)nc12`: the “% Inhibition” value amounted to 3%.
In the case of `Cn1cc(-c2ccc(F)cc2)c2nc[nH]c(=O)c21`, the “% Inhibition” value came out at 10%.
Consider `Clc1ccc(COc2ccc(Cl)cc2CNCCCn2ccnc2)c(Cl)c1`, for which the “% Inhibition” value came out at 100%.
On to `Cn1c(=O)c2sc(N3CCCC3)nc2n(CC(=O)NC2CCCC2)c1=O`, for which the “% Inhibition” value was determined as 4%.
For the compound `CCn1ncc(-c2cc(C(F)(F)F)c3c(C(C)C)nn(-c4ccc(F)cc4)c3n2)c1C`, the “% Inhibition” value stood at -1%.
With `Cc1ccc(-c2cc(O)cc(CC[C@H]3CCCCN3)c2)c(C)n1`, the “% Inhibition” value is 66%.
In the case of `COc1ccc(-n2nc(C)c3c2NC(=O)C[C@@H]3c2ccccc2OCC(C)C)nn1`, the “% Inhibition” value was -1%.
To `Cc1ccc(-c2nn3c([C@H]4CCCN(C)C4)nnc3s2)cc1C` belongs -8%; to `COc1ccc(-n2nc(C)c(Cc3ccc(Cl)cc3)c2O)cc1`, 12%.
As for `CNC(=NCC(C)(C)c1ccc(OC)cc1)NC`, the “% Inhibition” value is listed as 7%.
`CCc1c[nH]c(CNC(=O)C2(C(=O)NC3CC3)CCC2)n1`: the “% Inhibition” value is on record as 7%.
Under `CCN(CCN(C)C)C(=O)c1cccc(-c2ccc3nccc(N)c3c2)c1` stands 96%; under `COc1ccc2cc3n(c2c1)C[C@](C(=O)NC1CCCCCC1)(c1ccccc1)N(Cc1ccccc1Cl)C3=O`, 13%.
Consider `O=S(=O)(Nc1nncs1)c1cccs1`, for which the “% Inhibition” value is -10%.
In the case of `O=C(Nc1cccc2cccnc12)c1ccccn1`, the “% Inhibition” value is listed as 87%.
With `N#Cc1cccc(CNCC2(N3CCOCC3)CCCCC2)c1`, the “% Inhibition” value is given as -4%.
As to `Cc1noc(C)c1NS(=O)(=O)c1ccc2c(c1)OCCCO2`, the “% Inhibition” value is listed as 0%.
To `CCn1cnc2c(N3CCC[C@H](c4ccncc4)C3)ncnc21` belongs 77%.
For `Nc1ccccc1-c1nc(Nc2ncccn2)n[nH]1`, the “% Inhibition” value is 7%.
For `CCC1(CC)CCC(NC(=O)[C@@H]2CCCCC(=O)N2)CC1`, the “% Inhibition” value is recorded as -14%.
As to `Cc1sc2ncnc(N3CCCCC3)c2c1C(=O)NCc1cccc(Cl)c1`, the “% Inhibition” value is 10%.
Take `CCc1cccc(NC(=O)C2CCN(c3c(C)n(-c4ccccc4)c(=O)n(CC(C)C)c3=O)CC2)c1`: the “% Inhibition” value was 5%.
Consider `CN1CCN(c2c(F)cc3c(=O)c(C(=O)O)cn(-c4ccc(OC5CC6CCC5(C)C6(C)C)c(F)c4)c3c2F)CC1` (configuration not stated), for which the “% Inhibition” value is -4%.
For the compound `NC(=O)CCc1ccc(S(=O)(=O)Cl)cc1`, the “% Inhibition” value came out at 13%.
Turning to `Cc1cnc([C@H](C)NC(=O)c2conc2C(C)(C)N)s1`, the “% Inhibition” value is 9%.
Under `CC(NC(=O)C1CCC1)C(=O)Nc1ccn(C(C)c2ccccc2)n1` (configuration not stated) stands -6%; under `Brc1cncnc1NC1CC1`, 9%.
Turning to `CC1CC(NC(=O)NC2CS(=O)(=O)c3ccccc32)C(=O)N1c1ccccc1` (configuration not stated), the “% Inhibition” value is -1%.
Take `Cc1ccnc(-n2nccc2NC(=O)[C@H](C)Oc2ccccc2)c1`: the “% Inhibition” value was 0%.
Under `CCC1=NN2C(=NC(C(=O)O)=C[C@H]2c2ccc(O)cc2)N1` stands -3%; under `O=C(Nc1cccc(C(F)(F)F)c1)C(Oc1ccccc1)Oc1ccccc1`, -19%.
Consider `CC1CCC2C(CCC(C)N2C(=O)c2cc3nc4c(c(C(F)(F)F)n3n2)CCc2ccccc2-4)C1` (configuration not stated), for which the “% Inhibition” value was 1%.
Regarding `COc1cccc(S(=O)(=O)N2CCC(OCCOc3ccccc3)CC2)c1`, the “% Inhibition” value was 7%.
Turning to `COc1ccc(NC(=O)CCC(=O)NCc2ccco2)cc1`, the “% Inhibition” value is 15%.
`C[C@H](NC(=O)c1ccco1)c1cc2c(cc1Br)OCCCO2`: the “% Inhibition” value is given as -9%.
`COc1cc(CN(C)[C@H]2CCc3nnc(C4CCOCC4)n3CC2)cc(OC)c1`: the “% Inhibition” value stood at 1%.
Turning to `CC1([C@@](O)(C#CC[N+]2(C)CCCCC2)c2ccccc2)CCCC1`, the “% Inhibition” value is 43%.
Under `OC[C@H]1CCc2nnc(C(F)F)n2C1` stands 11%; under `CCCOc1ccc(CNC(=O)CCn2ccn3nc(-c4ccc(C)c(C)c4)cc3c2=O)cc1`, 5%; under `C[C@H](C(=O)Nc1nccn2ccnc12)c1ccccc1`, 3%.
Under `O=c1c2cc(F)c(F)cc2ncn1C[C@@H](O)CC1CCCC1` stands 9%.
Under `CN(C)c1ccc(C2OCC3(CCC4(COC(c5ccc(N(C)C)cc5)OC4)O3)CO2)cc1` (configuration not stated) stands -5%.

The % Inhibition is the change of the read-out against control, counted positive when it falls.
